This is a sample that favours compounds with a hit; in the whole collection about 12% have one here.
Pf growth 96h – Primary qHTS for delayed death inhibitors of the malarial parasite plastid, 96 hour incubation; P. falciparum luciferase reporter growth, 96 h; Potency, µM (doses to about 28.7 µM), most hits filed as inhibitors; actives 6.9% (n = 320,000); AID 504834, 2011
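Cell-based qHTS: luciferase-tagged P. falciparum in erythrocytes (2% hematocrit, 0.05% parasitemia final) incubated with compounds for 96 hours, 37 C, 5% CO2; luciferase detection reagent then added and luminescence measured.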
AmpC no deterg – qHTS Inhibitors of AmpC Beta-Lactamase (assay without detergent). P00811. AmpC nitrocefin hydrolysis, absorbance 480 nm, 0.0001% Triton. Potency, µM (highest dose often 57.1 µM), hits mostly inhibitors. actives 0.52% (n = 330,000); also: nearly all actives have a fitted effect of over 20% in size
Target sequence (P00811 whole entry, looked up): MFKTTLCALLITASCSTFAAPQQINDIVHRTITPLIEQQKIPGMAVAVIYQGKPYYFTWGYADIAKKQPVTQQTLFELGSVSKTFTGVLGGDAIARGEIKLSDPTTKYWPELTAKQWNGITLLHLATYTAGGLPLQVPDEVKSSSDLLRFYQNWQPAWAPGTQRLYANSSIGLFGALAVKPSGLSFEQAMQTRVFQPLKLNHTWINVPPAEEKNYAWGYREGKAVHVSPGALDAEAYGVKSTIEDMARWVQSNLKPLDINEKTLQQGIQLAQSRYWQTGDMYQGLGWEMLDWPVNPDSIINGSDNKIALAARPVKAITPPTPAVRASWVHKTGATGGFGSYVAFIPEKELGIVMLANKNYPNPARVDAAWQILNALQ
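AmpC (5.3 nM in the dispensed reagent) in 20 mM phosphate pH 7.0 with 0.01% (detergent screen) or 0.0001% Triton X-100 was preincubated with compounds for 15 min at room temperature. Nitrocefin was then added from an 800 uM solution, and hydrolysis was followed at 480 nm.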
Pf growth 48h – Primary qHTS for delayed death inhibitors of the malarial parasite plastid, 48 hour incubation; P. falciparum luciferase growth in erythrocytes, 48 h; Potency, µM (titrated, usually from 28.7 µM), most hits filed as inhibitors; actives 5.9% (n = 310,000); AID 504832, 2011
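Luciferase-expressing parasites in RBCs, 2% Hct / 0.1% parasitemia final; RPMI 1640 + 0.5% Albumax; 37 C, 5% CO2, one generation; luminescence read-out, lower signal = inhibition.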
AmpC inh detg – qHTS Inhibitors of AmpC Beta-Lactamase (assay with detergent); P00811; AmpC hydrolysis of nitrocefin, absorbance 480 nm, 0.01% Triton; Potency, µM (titrated, usually from 114 µM), usual class: inhibitors; actives 0.041% (n = 370,000); AID 485294, 2010; also: nearly all actives have a fitted effect of over 25% in size
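20 mM phosphate pH 7.0 + 0.01% (detergent screen) or 0.0001% Triton X-100; 5.3 nM AmpC reagent; cpd preinc 15 min RT; nitrocefin (800 uM stock) to start; A480 q20 s × 4 min; Activity was normalised to no-enzyme and no-compound control wells.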
SARS PLpro yeast – qHTS of Yeast-based Assay for SARS-CoV PLP; S. cerevisiae expressing SARS-CoV PLpro, growth rescue; Potency, µM (series often up to 32.9 µM), usual class: activators; actives 0.19% (n = 330,000); AID 485353, 2010; calls by dose curve; also: nearly all actives have a fitted effect of over 55% in size
Sm TGR inh – qHTS Assay for the Inhibitors of Schistosoma Mansoni Peroxiredoxins; Schistosoma mansoni thioredoxin glutathione reductase (TGR), Q962Y6; purified TGR, DTNB reduction, TNB absorbance 405 nm; Potency, µM (series often up to 114 µM), hits mostly inhibitors; actives 3% (n = 360,000); also: nearly all actives have a fitted effect of over 60% in size
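Kinetic colorimetric format: TGR-catalysed, NADPH-driven DTNB reduction monitored via TNB absorbance. Enzyme dispensed at 20 nM; compound exposure 15 min at room temperature before reaction start.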
Of the large screens only hits and unclear results are named; the others gave an inactive call. Unless noted, calls follow the shape of the dose curve; as a rule, active = well fitted curve in the direction sought with a large enough effect; inconclusive = small, poorly fitted or top-dose-only effect, or another doubt; inactive = no such curve, though single readings can be large; an effect the other way counts as inactive or inconclusive.

COc1ccc(C)cc1NC(=O)C(Sc1nnc2ccccn12)c1ccccc1 (stereo not given)	AmpC inh detg inconclusive
Cc1c(C(=O)NCc2ccc3c(c2)OCO3)oc2ccc(S(=O)(=O)N3CCC(C)CC3)cc12	AmpC no deterg inconclusive, Pf growth 48h 9.3µM
N#CCC(=O)Nc1nc(-c2ccc3c(c2)OCCO3)cs1	Pf growth 96h 10µM, AmpC inh detg inconclusive
Oc1cc(NCCc2cccnc2)cc2cccnc12	Pf growth 96h 8.28µM, Pf growth 48h 11.7µM
Cc1c(C)n2c(SCC(=O)Nc3cccc4ccccc34)nnc2[nH]c1=O	Pf growth 96h inconclusive, Pf growth 48h 12µM, AmpC inh detg inconclusive
COc1cc(/C=N/NC(=O)c2cc(-c3ccco3)nc3ccccc23)cc(OC)c1O	Pf growth 48h inconclusive, Sm TGR inh 45µM
CCOC(=O)N1CCC2(CC1)C(C#N)=C(N)Oc1n[nH]c(CSc3ccc(C)cc3)c12	none
CCN1CC=C2C(C#N)=C(N)C(C#N)(C#N)C(CCc3ccccc3)C2C1 (stereo not given)	Pf growth 96h 10µM, Pf growth 48h 10µM, AmpC inh detg inconclusive, Sm TGR inh 28µM
COc1cc(CNC(C)(C)CO)cc(Br)c1OCc1ccc(Cl)cc1	Pf growth 96h inconclusive, Pf growth 48h 13µM
CN1CCC(N(C)S(=O)(=O)c2ccc(NC(=O)COc3cccc(Cl)c3)cc2)CC1	Pf growth 96h 13µM, Pf growth 48h 9.3µM, AmpC inh detg inconclusive
Cc1ccc(Cl)cc1NC(=O)c1ccc(Cn2cc(Cl)cn2)cc1	AmpC no deterg 11µM
COCCN(C(=O)CSc1nc2ccc(OC)cc2[nH]1)c1c(N)n(Cc2ccccc2)c(=O)[nH]c1=O	AmpC inh detg inconclusive
COc1ccc(C(=O)NCCCN2CCCC2=O)cc1	none (no result: Pf growth 96h)
CCOC(=O)N1CCc2c(sc3c2c(=O)n(CCc2ccccc2)c(=O)n3Cc2c(F)cccc2Cl)C1	none (no result: Pf growth 96h, AmpC no deterg, Pf growth 48h, SARS PLpro yeast)
CCOc1ccc(NC(=O)c2ccc3c(SCC(=O)O)c4c(nc3c2)CCC4)cc1	none (no result: Pf growth 96h, AmpC no deterg, Pf growth 48h, SARS PLpro yeast)
Cn1c(SCC(=O)N2c3ccccc3CCc3ccccc32)nnc1-c1ccc(O)cc1	Pf growth 48h 12µM
COc1cc2c(cc1OC)C1O[C@](c3ccsc3)(C2)OC2=C1C(=O)CC(C)(C)C2	Pf growth 96h inconclusive, Pf growth 48h inconclusive, AmpC inh detg inconclusive, Sm TGR inh inconclusive
COc1ccc(-c2nc3cc(C(C)C)ccc3o2)cc1NC(=O)c1ccccc1[N+](=O)[O-]	none (no result: Pf growth 96h, AmpC no deterg, Pf growth 48h, SARS PLpro yeast)
Cc1cc2oc(C(=O)N(Cc3ccccc3)c3ccccn3)cc(=O)c2cc1Cl	AmpC inh detg inconclusive
Cn1cccc1Cc1nnc(SCC(=O)Nc2cccc(F)c2)n1CCc1ccccc1	Pf growth 48h inconclusive
Cc1c(Cl)cccc1-n1nc(C)c2c(C)cc(=O)n(CC(=O)N3CCCc4ccccc43)c21	none (no result: Pf growth 96h, AmpC no deterg, Pf growth 48h, SARS PLpro yeast)
Cc1ccc(C)c(-n2sc3ccc(F)cc3c2=O)c1	Pf growth 96h 1.5µM, Pf growth 48h 2.1µM
CSc1nsc(/C=C/Nc2ccc(Cl)cc2)c1C#N	Pf growth 96h 1.2µM, AmpC no deterg 18µM, Pf growth 48h 1.2µM
CCC(C)(C(=O)NC1CCCCC1)N(C(=O)CC1NC(=O)NC1=O)c1c(C)n(C)n(-c2ccccc2)c1=O (stereo not given)	none
CSc1nsc(/C=C/Nc2ccc(F)cc2)c1C#N	Pf growth 96h 6.6µM
Cc1cc(C)c(S(=O)(=O)N2CCC(N3CCN(Cc4ccc(F)cc4)C(=O)C3=O)CC2)c(C)c1	none (no result: Pf growth 96h, AmpC no deterg, Pf growth 48h, SARS PLpro yeast)
O=C1NC(=O)C2C3C=CC(C3)C12 (stereo not given)	none (no result: AmpC no deterg, AmpC inh detg, SARS PLpro yeast, Sm TGR inh)
Cc1ccccc1CNC(=O)CC1C(=O)NCCN1Cc1c(F)cccc1Cl (stereo not given)	Pf growth 96h 2.3µM, Pf growth 48h 0.83µM
Cc1ccc(-n2c(O)cnc2Nc2nc(C)cc(C)n2)cc1	Pf growth 96h 0.29µM
Cc1cccc2c(SCC(=O)NCC3CCCO3)nc(-c3ccc(F)cc3)nc12 (stereo not given)	none
Cc1c(O)c(=O)n(-c2ccccc2)n1C	Sm TGR inh 11.2µM (no result: SARS PLpro yeast)
Cc1ccc(NC(=O)N2CCN(C(=O)c3ccco3)CC2)cc1Cl	Pf growth 48h inconclusive
CCOC(=O)C1=CN(CC2CCCO2)C=C(C(=O)OCC)C1c1ccccc1C(F)(F)F (stereo not given)	Pf growth 96h inconclusive, Pf growth 48h 8.3µM (no result: Sm TGR inh)
O=S(=O)(NCCc1csc2nc(-c3ccc(Cl)cc3)nn12)c1cccs1	none (no result: Pf growth 96h, AmpC no deterg, Pf growth 48h, SARS PLpro yeast)
Cc1occc1-c1nnc(SCC(N)=O)n1Cc1ccccc1	none (no result: Pf growth 96h)
CCOc1ccccc1NC(=O)CN1CCCCCC1	none
O=C(COC(=O)c1ccc([N+](=O)[O-])s1)c1ccc[nH]1	none (no result: Pf growth 96h, Pf growth 48h, AmpC inh detg, Sm TGR inh)
COc1ccc(CNC2CCN(Cc3ccccc3)CC2)cc1	Pf growth 48h inconclusive
CCn1c(SCC(=O)N2CCc3ccccc32)nnc1-c1c[nH]c2ccccc12	Pf growth 48h 9.3µM (no result: Pf growth 96h)
C=CCn1c(SCc2nc3ccccc3nc2C)nnc1-c1ccoc1C	Pf growth 48h inconclusive, Sm TGR inh 45µM
CC1=NC(=O)C(N=Nc2ccccc2C(=O)O)N1c1ccccc1 (stereo not given)	Pf growth 96h 4.7µM
Cc1cnc(CNC(=O)CC2C(=O)NCCN2Cc2cccc(F)c2F)cn1 (stereo not given)	Pf growth 96h inconclusive, Sm TGR inh 18µM
Cc1cccc(CSc2nc(N)c(C#N)c(-c3cccs3)c2C#N)c1	Pf growth 96h inconclusive, Pf growth 48h 13µM, AmpC inh detg inconclusive
CCCCCn1c(CN2CCN(C(=O)OCC)CC2)nc2c1c(=O)[nH]c(=O)n2C	Pf growth 96h inconclusive
Cc1cc(C)n(-c2cc(N3CCN(S(=O)(=O)c4ccc(Br)cc4)CC3)ccc2[N+](=O)[O-])n1	Pf growth 96h inconclusive, Pf growth 48h inconclusive
Cc1ccc(CN2CC[C@H]3C=CCc4cccc(c43)C2)cc1	Pf growth 96h inconclusive, Pf growth 48h 5.2µM

Source: PubChem
